# Results taken from PubChem BioAssay (NCI).
# About 79,000 compounds went through this panel and 15% of them were active in at least one assay; those are over-represented in the sample as a whole. A number with no mark means an inactive call. Active and inactive are the calls of the source. Cut-off read from the data, not from the text of the source: active = growth inhibition above about 70%; inactive = the rest.
# Assay: NCI Yeast Anticancer Drug Screen. Data for the sgs1 mgt1 strain (AID 161);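 note: 0% = growth of cultures given vehicle only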
# Conditions: S. cerevisiae sgs1 mgt1 strain, at 50.0 µM, hits give high values
# Method in brief: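 Inhibition of yeast growth, normalised to vehicle-treated controls, is reported for a strain bearing genetic alterations in DNA damage repair.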
row,SMILES,growth inhibition
1,O=C(O)CCC(=O)CC1CCCCC1,10.2%
2,Nc1nc(Br)nc2ncn(C3CC(O)C(CO)O3)c12 (stereo not given),18.3%
3,Cc1ccc(S(=O)(=O)NCNS(=O)(=O)c2ccc(C)cc2)cc1,2.05%
4,COC1CCC(/C(C#N)=C/C2CCC(OC)C(OC)C2)CC1 (stereo not given),77.7% (active)
5,CC(C)=CCc1ccc2c(c1)CCCN2C,-17.4%
6,CCCCSC(CC(O)C(O)COC(=O)c1ccc([N+](=O)[O-])cc1)SCCCC (stereo not given),2.7%
7,COc1ccc(CC(C)SC(CC(=O)O)C(=O)O)cc1 (stereo not given),16.4%
8,COc1ncnc2ncn(C)c12,-1.25%
9,OC(CNc1ncccn1)(Cc1ccccc1)Cc1ccccc1,2.45%
10,Nc1nc(N)nc(-c2cc(Br)c(N)c(Br)c2)n1,0.95%
11,O=P(O)(OCCOc1ccccc1)OCCOc1ccccc1,8.25%
12,CN(C)C=Nc1cccc2c1NSN2,-1.35%
13,COC1OC2COC(c3ccccc3)OC2C(NC(C)=O)C1OC(C)=O (stereo not given),8.9%
14,CCOC(=O)O/C(C)=C\c1ccccc1Cl,-7.75%
15,CNc1ncc(-c2nnnn2-c2ccccc2)c(CN(C)C)n1,-3.4%
16,Nc1nc(-c2ccc(-c3ccccc3)cc2)cc(=O)[nH]1,-4.8%
17,O=C1c2ccccc2C(=O)N1/N=C1/SC(=Nc2ccccc2)C(=Nc2ccccc2)N1c1ccccc1,15%
18,C/C(=N/NC(N)=O)c1cn[nH]c1C,3.7%
19,CCOC(=O)C(NC(=O)c1cccc(Cl)c1)(N1CCN(c2cc3c(cc2F)c(=O)c(C(=O)O)cn3CC)CC1)C(F)(F)F (stereo not given),-18.3%
20,COc1cc(OC)c(OC)cc1/C=N/N=C(\N)NO,-1.95%

row,SMILES,growth inhibition
1,Clc1ccc(C2=NCCO2)cc1,-5.75%
2,C[N+]1(C)CC2C3C=C(I)C(C3)C2C1 (stereo not given),15.2%
3,BrCCCCCCCCCBr,1.05%
4,CCCCCCCCCCCCCCCCSC(=N)N,55.8%
5,CCC(CC)CC1CCCCC1O (stereo not given),-46.9%
6,COc1cc2ccc3c(c2cc1OC)CCc1cn[nH]c1-3,8%
7,CN1CCC(CN)(c2ccccc2)CC1,0.35%
8,O=C(OC1CCC(c2ccccc2)C1)c1cc([N+](=O)[O-])cc([N+](=O)[O-])c1 (stereo not given),29.4%
9,C=CCOC(=O)NC(CCC(=O)O)C(=O)O (stereo not given),19.3%
10,COc1ccc(N=Nc2c(C)nn(C(=O)c3ccncc3)c2C)cc1,13.4%
11,O=C(O)c1cc(=O)[nH]c2ccccc12,8%
12,Cc1ccc(S(=O)(=O)NC(Cc2ccccc2)C(=O)NCc2cccnc2)cc1 (stereo not given),5.2%
13,CCCCCCCCCCCCCCCCCCOCCCCCC,-19.8%
14,CN(C)NC(=O)Nc1cccc2ccccc12,-6.15%
15,N#C/C(=C/N1CCNC1=S)C(N)=O,9.5%
16,COC(=O)Cc1nn2c(nc1=O)sc1ccc3ccccc3c12,3.3%
17,CC(=O)OCC(=O)c1ccccc1,-3.8%
18,O=C1C2C=CC(n3[nH]c(=O)n(Cc4ccccc4)c3=O)CC2C(=O)N1c1ccc(Br)cc1 (stereo not given),3.1%
19,COc1ccc(/C=N/NC(=O)c2ccccc2OC)cc1,29.9%
20,CNc1ccc2c(c1)C(=O)c1ccccc1-2,-5.55%

# Assay: NCI Yeast Anticancer Drug Screen. Data for the cln2 rad14 strain (AID 165);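 note: 0% = growth equal to vehicle treated cultures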
# Conditions: S. cerevisiae cln2 rad14 strain, at 50.0 µM, hits give high values
# Method in brief: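 The screen exposed genetically defined yeast (cln2 rad14) to test compounds and scored growth inhibition relative to vehicle-treated controls.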
row,SMILES,growth inhibition [%]
1,O=C(O)CCC(=O)CC1CCCCC1,39.1
2,Nc1nc(Br)nc2ncn(C3CC(O)C(CO)O3)c12 (stereo not given),-2.25
3,Cc1ccc(S(=O)(=O)NCNS(=O)(=O)c2ccc(C)cc2)cc1,14
4,COC1CCC(/C(C#N)=C/C2CCC(OC)C(OC)C2)CC1 (stereo not given),-8.7
5,CC(C)=CCc1ccc2c(c1)CCCN2C,-47
6,CCCCSC(CC(O)C(O)COC(=O)c1ccc([N+](=O)[O-])cc1)SCCCC (stereo not given),13
7,COc1ccc(CC(C)SC(CC(=O)O)C(=O)O)cc1 (stereo not given),-37.9
8,COc1ncnc2ncn(C)c12,-12.9
9,OC(CNc1ncccn1)(Cc1ccccc1)Cc1ccccc1,19.1
10,Nc1nc(N)nc(-c2cc(Br)c(N)c(Br)c2)n1,34.6
11,O=P(O)(OCCOc1ccccc1)OCCOc1ccccc1,-24.6
12,CN(C)C=Nc1cccc2c1NSN2,29.1
13,COC1OC2COC(c3ccccc3)OC2C(NC(C)=O)C1OC(C)=O (stereo not given),9.9
14,CCOC(=O)O/C(C)=C\c1ccccc1Cl,7.75
15,CNc1ncc(-c2nnnn2-c2ccccc2)c(CN(C)C)n1,5.1
16,Nc1nc(-c2ccc(-c3ccccc3)cc2)cc(=O)[nH]1,-8.25
17,O=C1c2ccccc2C(=O)N1/N=C1/SC(=Nc2ccccc2)C(=Nc2ccccc2)N1c1ccccc1,26.4
18,C/C(=N/NC(N)=O)c1cn[nH]c1C,-66
19,CCOC(=O)C(NC(=O)c1cccc(Cl)c1)(N1CCN(c2cc3c(cc2F)c(=O)c(C(=O)O)cn3CC)CC1)C(F)(F)F (stereo not given),4.45
20,COc1cc(OC)c(OC)cc1/C=N/N=C(\N)NO,3.05

row,SMILES,growth inhibition [%]
1,Clc1ccc(C2=NCCO2)cc1,-11.8
2,C[N+]1(C)CC2C3C=C(I)C(C3)C2C1 (stereo not given),48.4
3,BrCCCCCCCCCBr,12.9
4,CCCCCCCCCCCCCCCCSC(=N)N,14.1
5,CCC(CC)CC1CCCCC1O (stereo not given),-17.2
6,COc1cc2ccc3c(c2cc1OC)CCc1cn[nH]c1-3,27.4
7,CN1CCC(CN)(c2ccccc2)CC1,-6.5
8,O=C(OC1CCC(c2ccccc2)C1)c1cc([N+](=O)[O-])cc([N+](=O)[O-])c1 (stereo not given),-4.3
9,C=CCOC(=O)NC(CCC(=O)O)C(=O)O (stereo not given),11
10,COc1ccc(N=Nc2c(C)nn(C(=O)c3ccncc3)c2C)cc1,-1.2
11,O=C(O)c1cc(=O)[nH]c2ccccc12,-0.95
12,Cc1ccc(S(=O)(=O)NC(Cc2ccccc2)C(=O)NCc2cccnc2)cc1 (stereo not given),4.45
13,CCCCCCCCCCCCCCCCCCOCCCCCC,4.2
14,CN(C)NC(=O)Nc1cccc2ccccc12,-22.4
15,N#C/C(=C/N1CCNC1=S)C(N)=O,23.9
16,COC(=O)Cc1nn2c(nc1=O)sc1ccc3ccccc3c12,1.25
17,CC(=O)OCC(=O)c1ccccc1,-4.15
18,O=C1C2C=CC(n3[nH]c(=O)n(Cc4ccccc4)c3=O)CC2C(=O)N1c1ccc(Br)cc1 (stereo not given),-30.4
19,COc1ccc(/C=N/NC(=O)c2ccccc2OC)cc1,-11.5
20,CNc1ccc2c(c1)C(=O)c1ccccc1-2,19.9
